The results in this text go back to PubChem BioAssay AID720697 (Broad Institute, 2013).

The assay in a line: HEK293T cytotoxicity, dose response, cytotoxicity control for miR-122 modulator project, cell-based, inhibitor set, cherry-pick, set 2 (AID 720697). The conditions noted are these: HEK293T viability, CellTiter-Glo luminescence, 48 h; series mostly up to 26 µM. (In ATP-based viability assays light output follows the ATP content of the culture.)

Potency and affinity values are given separately. Results filed as inconclusive are left out. Where a call stands in place of a potency, no number is given. Activity calls are given as the source filed them.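 Rule for the calls: active = signal loss with fitted half-maximal concentration at or below twice the top valid tested dose in every test run; inconclusive = runs disagree, flat 30 to 70% signal loss, or poor fit; inactive = all runs flat, opposite direction, or potency beyond limit.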

For `CN1C(=O)c2cc(NC(=O)c3cccc(F)c3)ccc2OC[C@H]2O[C@H](CC(=O)N3CCc4ccccc4C3)CC[C@@H]21`, the result was inactive. As for `COCC(=O)Nc1ccc2c(c1)C(=O)N(C)[C@H]1CC[C@@H](CC(=O)NCCCN(C)C)O[C@H]1CO2`, the compound was called inactive. For the compound `CN1C(=O)c2cc(NC(=O)c3cccc(F)c3)ccc2OC[C@H]2O[C@@H](CC(=O)O)CC[C@@H]21`, the call was inactive.

`CNC(=O)C[C@@H]1CC[C@@H]2[C@@H](COc3ccc(NC(=O)Nc4ccccc4OC)cc3C(=O)N2C)O1`: the call was inactive.
